# Assay results reported in PubChem BioAssay (NCI).
# About 83,000 compounds went through this panel and 20% of them were active in at least one assay; those are over-represented in the sample as a whole.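 Single-concentration screen, 48 h exposure, 96-well plates. Endpoint: percent growth. Below 10 = active.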 Calls of active or inactive are those of the source.
# Tested on: NCI/ADR-RES ovarian
# Experiment: NCI-60 one-dose screen, 48 h (100 = growth as untreated, 0 = no growth, -100 = all killed)
# Conditions: 10 µM unless noted
row,SMILES,growth
1,CN1CCN(c2nc3scc(-c4ccccc4)c3c(=O)[nH]2)CC1,99.2% (inactive)
2,O=C(COc1cccc(/C=C2\Oc3ccc4ccccc4c3C2=O)c1)c1ccc([N+](=O)[O-])cc1,102% (inactive)
3,CCCCCCCCCCN1CCC(N2CCCCC2)CC1,49.7% (inactive)
4,Nc1nc2c(c(=O)[nH]1)C1(C(=O)Nc3ccccc31)c1c(nc(N)[nH]c1=O)N2,102% (inactive)
5,O=c1c2ccccc2c2nccn2c2cc(Cl)ccc12,57.5% (inactive)
6,N#Cc1c(NC(=O)c2ccco2)[n+]([O-])c2cc(Cl)c(Cl)cc2[n+]1[O-],88.7% (inactive)
7,CCOC(=O)N1CCC(N=C2CSc3nnc(-c4cc(C(F)(F)F)cc(C(F)(F)F)c4)n3N2)CC1,14.1% (inactive)
8,Cn1c(N2N=C(c3ccc(Cl)cc3)CC2c2ccccc2)nc(-c2ccccc2)c(C#N)c1=O (centres undefined),82.9% (inactive)
9,CCSCC1CC(O)(c2ccccc2)C(c2ccccc2)C(c2ccc(Cl)cc2)O1 (centres undefined),17.1% (inactive)
10,N#Cc1ccc(-c2csc(Nc3ccc4nc5n(c(=O)c4c3)CCC5)n2)cc1,105% (inactive)
11,CCCCNCCCN(CCCC)CCCNCCCC,99.9% (inactive)
12,COc1cccc(/C=C2\Cc3ccccc3C2=O)c1,105% (inactive)
13,C(#Cc1ccccc1C#Cc1ccccn1)c1ccc(OCCCCCCOc2ccc(C#Cc3ccccc3C#Cc3ccccn3)cc2)cc1,40% (inactive)
14,CN(C)c1ccc(-c2nc3ncc(Br)cc3o2)cc1,88.4% (inactive)
15,Cc1ccc(S(=O)(=O)N2CCN(C(=O)CSc3nc4ccc(C)cc4[nH]3)CC2)cc1,107% (inactive)
16,COC(=O)c1c(NC(=O)CSc2nnnn2-c2ccc(OC)cc2)sc(C)c1C,83.9% (inactive)
17,CCN(CC)CCNCC(=O)Oc1ccc(/C=C/C(=O)CC(=O)/C=C/c2ccc(OC(=O)CNCCN(CC)CC)c(OC)c2)cc1OC,71.6% (inactive)
18,Cc1ccc2c(c1)C(=O)/C(=C\Nc1ccc(C(N)=O)cc1)C(O)O2 (centres undefined),110% (inactive)
19,COc1cc(/C=C/C(=O)C(C(=O)/C=C/c2ccc(OC(=O)CCNc3nnc(C)s3)c(OC)c2)C(=O)CCNc2nnc(C)s2)ccc1OC(=O)CCNc1nnc(C)s1,31.8% (inactive)
20,[N-]=[N+]=NCc1cccc(/C(O)=C/C(=O)C(=O)O)c1,78.6% (inactive)

row,SMILES,growth
1,Clc1ccc(C2c3ccccc3-c3nccn32)c(Cl)c1 (centres undefined),61.5% (inactive)
2,O=C(O)C1CCN(S(=O)(=O)c2ccc(-c3ccccc3)cc2)CC1,117% (inactive)
3,CSc1nc(N)c2c(n1)N(C)C=NS2(=O)=O,103% (inactive)
4,Cc1sc2nc(NCc3ccccc3)[nH]c(=O)c2c1C,31.2% (inactive)
5,Cc1cc(Br)c(C)cc1Br,112% (inactive)
6,O=C(/C=C(\Nc1ccccc1)c1ccccc1)c1cn(-c2ccc([N+](=O)[O-])cc2)nn1,111% (inactive)
7,COc1ccc(C2=NN(C=O)C(c3cccc(Nc4ccnc5cc(Cl)ccc45)c3)C2)cc1 (centres undefined),10.8% (inactive)
8,COc1ccc(NS(=O)(=O)N2CCCCC2)cc1,116% (inactive)
9,C[C@H]1C(=O)N2c3ccccc3[C@@]3(O)C[C@@H](n4cnc5ccccc5c4=O)C(=O)N1[C@@H]23,104% (inactive)
10,COP(=O)(OC)C(c1ccccc1)(c1ccccc1)c1ccccc1,95.9% (inactive)
11,O=c1ccn(C2CC=C(CO)O2)c(=O)[nH]1 (centres undefined),116% (inactive)
12,COc1ccc2c(c1)C(=Nc1cc(OC)c(OC)c(OC)c1)C(=O)N2,103% (inactive)
13,CC(=O)/C(=C/c1ccc(Cl)cc1)C(=O)c1ccccc1,85.2% (inactive)
14,Clc1ccc2nc(CI)c(CI)nc2c1,100% (inactive)
15,COc1cc(C2CC(C3C(=O)N(C)C(=O)N(C)C3=O)=NN2C=O)cc(OC)c1OC (centres undefined),99.8% (inactive)
16,O=C(/C=C/c1ccc([N+](=O)[O-])cc1)c1ccc2c3c(cccc13)CC2,83.3% (inactive)
17,COc1ccc(CC(=O)Nc2nn3c(-c4cc(C(F)(F)F)cc(C(F)(F)F)c4)nnc3s2)cc1,69.1% (inactive)
18,O=[N+]([O-])c1ccc2[nH]cc(-c3c4ccccc4cc4[nH]c5ccc([N+](=O)[O-])cc5c34)c2c1,8.13% (active)
19,O=Nc1c2cccnc2n2nnc3ccc(Cl)cc3c12,54.8% (inactive)
